Whole data set: some 33,000 sequences, median “E-score (-0.5 to 0.5)” near -0.021, cut for the highest 2% near 0.32. The sample as a whole holds a higher share of the highest values than the screen did.
molecular target: T1, Zap1 (UniProt P47043); assay: PBM E-score (8-mer binding enrichment) (E-score (-0.5 to 0.5)); higher = stronger / more preferred TF binding; settings: protein concentration: 200 nM; construct: GST-full length
T1 sequence: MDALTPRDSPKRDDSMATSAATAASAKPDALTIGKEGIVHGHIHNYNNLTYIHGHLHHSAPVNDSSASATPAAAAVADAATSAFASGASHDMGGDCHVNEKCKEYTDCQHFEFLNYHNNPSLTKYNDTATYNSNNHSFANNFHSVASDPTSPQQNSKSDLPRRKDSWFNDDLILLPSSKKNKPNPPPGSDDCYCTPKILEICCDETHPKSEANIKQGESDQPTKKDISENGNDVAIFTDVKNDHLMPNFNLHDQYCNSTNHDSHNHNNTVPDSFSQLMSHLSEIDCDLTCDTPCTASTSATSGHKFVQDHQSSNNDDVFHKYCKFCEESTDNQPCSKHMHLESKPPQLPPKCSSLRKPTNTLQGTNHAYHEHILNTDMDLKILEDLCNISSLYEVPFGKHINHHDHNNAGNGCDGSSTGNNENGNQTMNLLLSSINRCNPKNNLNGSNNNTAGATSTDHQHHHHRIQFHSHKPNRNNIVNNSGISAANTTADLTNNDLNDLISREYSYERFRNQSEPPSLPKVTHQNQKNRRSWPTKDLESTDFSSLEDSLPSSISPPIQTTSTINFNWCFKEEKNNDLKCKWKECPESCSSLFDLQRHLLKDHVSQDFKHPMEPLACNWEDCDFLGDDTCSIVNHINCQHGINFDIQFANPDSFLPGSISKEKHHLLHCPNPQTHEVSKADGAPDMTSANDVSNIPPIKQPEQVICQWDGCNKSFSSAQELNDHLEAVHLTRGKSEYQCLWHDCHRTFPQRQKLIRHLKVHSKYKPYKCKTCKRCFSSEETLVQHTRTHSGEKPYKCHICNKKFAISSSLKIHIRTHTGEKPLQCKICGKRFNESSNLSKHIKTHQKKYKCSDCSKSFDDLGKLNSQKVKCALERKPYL
Protocol: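 Universal 'all 10-mer' protein binding microarrays (Agilent AMADID 015681) probed with GST-tagged S. cerevisiae TFs (full-length or DBD) made by in vitro transcription/translation (PURExpress), about 100-200 nM. Bound TF was detected with fluorescent anti-GST. Each ungapped 8-mer (which stands for itself and its reverse complement) is scored by the PBM enrichment score (E-score), a modified Wilcoxon-Mann-Whitney statistic from -0.5 to +0.5, computed with the Universal PBM Analysis Suite. Scale: above 0.35 generally sequence-specific binding.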

Sequence	PBM E-score
AACTAACG	0.166
AAAACCCA	0.258
GTGGGTTA	0.404
GTCGAGCA	-0.236
CGAGGTCC	0.0996
GCCTTACC	0.0234
CGATAACG	-0.174
AGCTACAT	-0.263
GTACCCGA	0.184
CCCTCGAG	0.159
CAATGTTC	-0.213
AGCCCTAG	-0.14
ACAATGCA	0.0982
CCACAAGG	0.33
ACACTTGG	0.0219
ACTAACCC	0.271
AGCGTCTA	-0.214
ATCCTTGG	-0.139
ACACCAGT	-0.0248
AAAGGGGG	-0.385
ACCCTAGA	0.359
AGGCCTTG	-0.0709
GAGCTGAC	0.122
CATGGTTA	0.415
AATGGTTC	0.246

Sequence	PBM E-score
AAAGGTAT	0.293
ACTACCAT	0.269
ACCTTTCT	0.372
CTGCGCAC	-0.0749
GGGTTAAC	0.403
ATTATACA	0.0605
GCAGTAAA	0.104
ACCCGAAG	0.197
ATCTTTAA	0.206
CAAGGGTC	0.355
TCACAGCA	0.124
CATCAGCG	-0.182
ATATGGGG	-0.0334
AGATTAAA	0.2
GGCTAGCC	-0.248
AATGACCT	0.393
CTTAAGGA	0.119
CTACTCGC	-0.18
CCAACCCC	0.224
CCCCCTGA	-0.209
CGCTATAG	-0.238
AGTAACTA	0.219
GCAATAGC	-0.122
GAACCGCA	0.149
GCGGGTTA	0.366

Sequence	PBM E-score
ATCCCCTA	0.0194
CCAGTTTA	0.073
AACTAAGG	0.017
CACCTTTA	0.118
AACCTCTC	0.349
AACCATTA	0.365
GCAGGTAA	0.173
AACAGGCG	-0.32
ACTTTAGA	0.0114
TGTCATAA	0.184
CCCGGTTA	0.25
CCTGGTGA	0.0199
CGACCTAC	-0.114
AGATAACT	-0.118
ACCCTCCC	0.339
GATATATA	0.2
AACTACCC	0.391
AGTGGTTA	0.434
GAGGTTCC	0.223
ACCCTCGC	0.267
AAGTAACC	0.393
ATAACCGG	0.387
TAGACATA	0.0776
ATAACCAA	0.437
CGAGCGAA	-0.162

Sequence	PBM E-score
GATGGTTA	0.392
AAGTACCC	0.34
ACGGTACG	0.0714
GGCGATCA	-0.283
ACATACCG	-0.00488
ACGGGTCA	0.223
ATTAACCC	0.334
GCAACCTA	0.106
CCGAAGCA	-0.176
GGTTAAAA	0.385
CAAAACCA	0.311
ACCCTCCT	0.189
CTGACCCC	0.12
AGGATTAA	-0.0423
AAACCTAA	0.159
ACCCTAGC	0.247
CCCAACCC	0.163
AAGGTTCC	0.317
ATATGATA	0.348
GTAACCTA	0.458
CGGAACCG	0.169
CCTTGTTA	0.12
ATCAGTAC	-0.0201
CATTAACC	0.379
TACCGATA	0.102

Sequence	PBM E-score
TACCTTCA	0.255
CCTTAACC	0.438
CTGCCAGA	-0.0969
CGGGACAA	-0.0695
CAGTTAAG	0.0515
ATCAGGGC	-0.249
TCGCAACA	-0.0496
ACCCTGTG	0.367
ACAACCGG	0.194
CAACCTTA	0.286
GGTACCAA	0.337
CTAACCGA	-0.035
CCGGAGGA	-0.228
CCATAAAC	0.0419
ATACAATG	0.0742
CAAACCAC	0.0159
ATCGGTTC	0.0913
AAGGGGTA	0.334
CTGGTGAC	-0.0173
AGCGCACT	-0.293
CGGTCATC	0.131
AAAACCCC	0.276
CCAGGGAC	-0.163
CAGACAGG	-0.0636
AAGTAACT	-0.0363

Sequence	PBM E-score
TCACCAGA	0.015
AGACCCTA	0.298
AATACCCT	0.379
GCATAAGC	-0.0977
GAAGGGGA	-0.0649
ATCGTTCA	0.092
ATGAGGTG	0.0386
GATACCAC	0.183
CCTGGTTA	0.306
CACAACCC	0.414
AGAGGTCC	0.201
TCACAGAA	-0.00307
ACCCTTTG	0.345
AAGGGGTG	0.167
GGCCTTTA	0.114
ATTTAACG	0.023
CTCTTGCA	-0.161
CTTAATCC	-0.131
AGGTACTC	0.261
ATATGACG	-0.122
AGCTAAAC	-0.144
CACCACCC	0.186
ACGGTGAA	-0.0282
CCTGTTGC	0.0211
GCGTTACA	0.126

Sequence	PBM E-score
AGCTTAAA	0.0882
TACGACGA	-0.0483
AAGGGTCT	0.136
ACTGCTAT	-0.0537
GTAATCAA	0.146
ACGATGCG	-0.223
CAAGGTTA	0.466
ATCCTTCC	-0.306
CAGGTAAC	0.254
AGCCTCTA	-0.101
TCGTACCA	0.149
ACTACCTA	0.161
CGGTCCCA	-0.0137
GACCCTGA	0.304
GTGGGTCA	0.211
ACCGCGAA	0.359
GCAACTGC	-0.207
GAGGTAAA	0.199
AAGGTTTG	0.176
GTAACCAC	0.431
CGGTGACG	0.0241
ATTGGTTC	0.141
ATAGCGAT	0.0306
GTTAGGAA	0.168
TAGACTGA	-0.182

Sequence	PBM E-score
CAGATGAA	-0.103
AGGAACAA	0.00761
CTCGTAAC	0.327
ACTGGTTA	0.405
CGTAGCGA	-0.251
CTAACCTA	0.327
TTTCAAAA	0.321
AGTTACCA	0.263
TAGGACGA	-0.113
CCTAGAGG	0.366
ACCCCCAT	0.0539
AAGGTAAT	0.322
AACGGTCA	0.324
CTGTTGCA	0.201
GTGCGCCA	-0.175
CCCCAGTA	-0.0431
AGTTACGA	0.226
AAAAGGGA	-0.0112
GTATGATA	0.14
CCGGACCG	-0.129
AGTGGTTG	0.312
AATCCCGA	0.0192
CGTCTCAC	-0.107
ATAGCAGG	0.0205
GAGTTACC	0.3

Sequence	PBM E-score
AAGTTACT	-0.0263
AGAAGCTA	-0.265
TCTCTTCA	-0.139
AGGTAACG	0.19
AAGACCGC	0.0669
AACCCGGT	0.249
ACGGGTTC	0.0245
TACCACTA	0.179
GGTTATAC	0.461
CAAGGTCA	0.386
TATACTAA	0.0714
ATAACCCG	0.442
GCCCTAGC	-0.148
ATTATACG	0.0915
CTGGCCGA	-0.318
ATGTTATG	0.158
GCGTTACC	0.0732
AAGTTATG	0.181
CGTACTCA	-0.0651

— the supplement of paper PMC3334620
